Data on 13 compounds can be found in PubChem BioAssay.

Calls of active or inactive are those of the source.

A short description of test [1]: binders of probe aFSTL3 on microarray, primary screen, stem cell growth factor project, biochemical, small-molecule microarray, fluorescence 635/667 (AID 1064).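 Also: measures binding of the biotinylated anti-FSTL3 antibody to printed compounds.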 The settings on record: higher = more signal.
Test [2] can be described thus: binders from COS7 lysate, DM2A8 probe, primary screen, torsin A project, cell lysate, small-molecule microarray, fluorescence 635/667 (AID 1065). The settings on record: higher = more signal, COS7 lysate expressing mutant human TOR1A.
The nature of test [3]: binders of probe aFGF2 on microarray, primary screen, stem cell growth factor project, biochemical, small-molecule microarray, fluorescence 635/667 (AID 1067).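 Also: measures binding of biotinylated aFGF2 protein to printed compounds on slides; z-score merges feature fluorescence and signal-to-noise across triplicate slides.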 The note with it: higher = more signal.
A short description of test [4]: binders of probe aFGF10 on microarray, primary screen, stem cell growth factor project, biochemical, small-molecule microarray, fluorescence 635/667 (AID 1071).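 Also: score merges 667 nm spot intensity and signal to noise from triplicate slides.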 The settings on record: higher = more signal.
Test [5] deals with Neurogenic locus notch homolog protein 2 (Homo sapiens) (UniProt Q04721). The experiment in a line: Notch2 binders on small-molecule microarrays, primary screen, biochemical, small-molecule microarray, 635 nm fluorescence, stem cell growth factors (AID 1073). The note with it: Notch2 binding, higher = more signal.
Chain of Neurogenic locus notch homolog protein 2 (Homo sapiens) (Q04721 whole entry, looked up, canonical isoform): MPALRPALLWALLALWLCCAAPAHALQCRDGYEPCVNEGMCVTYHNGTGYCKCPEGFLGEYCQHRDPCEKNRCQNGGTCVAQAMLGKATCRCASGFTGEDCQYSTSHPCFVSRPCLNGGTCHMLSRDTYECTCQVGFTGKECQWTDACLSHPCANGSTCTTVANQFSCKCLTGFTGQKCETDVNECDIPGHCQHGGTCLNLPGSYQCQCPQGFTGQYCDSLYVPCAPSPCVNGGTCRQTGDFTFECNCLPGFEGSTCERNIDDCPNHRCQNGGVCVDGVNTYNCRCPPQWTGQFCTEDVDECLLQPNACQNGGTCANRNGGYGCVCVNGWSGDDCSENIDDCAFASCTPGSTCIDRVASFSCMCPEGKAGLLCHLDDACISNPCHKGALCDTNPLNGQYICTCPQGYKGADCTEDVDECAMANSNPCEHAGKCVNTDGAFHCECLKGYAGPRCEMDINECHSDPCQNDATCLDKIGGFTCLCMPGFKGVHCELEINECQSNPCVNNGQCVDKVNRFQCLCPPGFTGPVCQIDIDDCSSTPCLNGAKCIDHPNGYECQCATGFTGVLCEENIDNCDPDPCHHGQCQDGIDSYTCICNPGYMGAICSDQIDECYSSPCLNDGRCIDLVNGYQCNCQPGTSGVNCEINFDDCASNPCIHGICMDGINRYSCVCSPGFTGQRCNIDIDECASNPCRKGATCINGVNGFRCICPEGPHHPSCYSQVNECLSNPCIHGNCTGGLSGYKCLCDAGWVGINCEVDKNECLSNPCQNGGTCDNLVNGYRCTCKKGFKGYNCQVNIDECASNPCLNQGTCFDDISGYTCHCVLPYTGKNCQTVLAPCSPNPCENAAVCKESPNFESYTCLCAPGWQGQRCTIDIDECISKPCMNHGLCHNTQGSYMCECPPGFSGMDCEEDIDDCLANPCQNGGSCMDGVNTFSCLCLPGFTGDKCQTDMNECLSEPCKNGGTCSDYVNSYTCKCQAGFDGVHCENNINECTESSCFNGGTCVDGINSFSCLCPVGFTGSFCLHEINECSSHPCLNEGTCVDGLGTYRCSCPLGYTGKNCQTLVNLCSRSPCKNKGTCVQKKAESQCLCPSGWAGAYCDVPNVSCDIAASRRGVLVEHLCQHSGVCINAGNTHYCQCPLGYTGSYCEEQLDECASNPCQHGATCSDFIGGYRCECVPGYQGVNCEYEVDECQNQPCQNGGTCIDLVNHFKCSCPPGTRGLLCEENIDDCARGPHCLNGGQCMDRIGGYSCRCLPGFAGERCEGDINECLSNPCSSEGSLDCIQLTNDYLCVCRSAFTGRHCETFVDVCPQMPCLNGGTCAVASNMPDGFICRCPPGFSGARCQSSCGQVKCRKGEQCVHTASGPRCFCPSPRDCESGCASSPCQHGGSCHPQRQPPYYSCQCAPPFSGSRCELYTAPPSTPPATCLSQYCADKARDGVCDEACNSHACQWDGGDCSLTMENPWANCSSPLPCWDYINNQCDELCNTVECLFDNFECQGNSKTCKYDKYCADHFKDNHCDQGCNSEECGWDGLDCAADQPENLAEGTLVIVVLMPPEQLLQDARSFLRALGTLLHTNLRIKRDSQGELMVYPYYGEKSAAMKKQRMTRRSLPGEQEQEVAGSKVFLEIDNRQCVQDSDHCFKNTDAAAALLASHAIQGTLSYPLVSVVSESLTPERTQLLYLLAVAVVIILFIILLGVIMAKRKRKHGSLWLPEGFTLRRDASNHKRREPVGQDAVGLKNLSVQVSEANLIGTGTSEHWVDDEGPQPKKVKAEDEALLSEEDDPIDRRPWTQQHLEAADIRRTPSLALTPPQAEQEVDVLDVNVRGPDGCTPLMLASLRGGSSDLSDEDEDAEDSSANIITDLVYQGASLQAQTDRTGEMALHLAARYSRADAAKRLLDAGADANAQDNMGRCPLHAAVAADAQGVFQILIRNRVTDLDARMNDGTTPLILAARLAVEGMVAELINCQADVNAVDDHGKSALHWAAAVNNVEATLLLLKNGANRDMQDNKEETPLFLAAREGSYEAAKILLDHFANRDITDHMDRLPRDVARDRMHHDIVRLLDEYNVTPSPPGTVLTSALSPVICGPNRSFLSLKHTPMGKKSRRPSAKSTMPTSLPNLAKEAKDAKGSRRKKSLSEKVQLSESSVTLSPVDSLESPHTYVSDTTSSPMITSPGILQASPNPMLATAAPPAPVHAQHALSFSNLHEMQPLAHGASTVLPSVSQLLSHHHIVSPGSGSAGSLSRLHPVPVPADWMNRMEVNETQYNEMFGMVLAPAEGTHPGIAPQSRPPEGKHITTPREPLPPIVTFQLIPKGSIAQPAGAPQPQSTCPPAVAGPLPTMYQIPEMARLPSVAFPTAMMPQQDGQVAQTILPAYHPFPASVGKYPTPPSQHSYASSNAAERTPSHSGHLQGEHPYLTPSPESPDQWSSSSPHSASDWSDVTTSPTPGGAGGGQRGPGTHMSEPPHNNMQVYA
The target of test [6] is Pro-neuregulin-1, membrane-bound isoform (Homo sapiens) (UniProt Q02297). Nature of the test: NRG1 binders on small-molecule microarrays, primary screen, psychiatric disease protein project, biochemical, small-molecule microarray, fluorescence 635/667 (AID 1075).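 Also: score combines 667 nm spot fluorescence with signal to noise.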 The settings on record: NRG1 binding, 635 nm fluorescence, higher = more signal.
Chain of Pro-neuregulin-1, membrane-bound isoform (Homo sapiens) (Q02297 whole entry, looked up, the tested form may be a part, canonical isoform): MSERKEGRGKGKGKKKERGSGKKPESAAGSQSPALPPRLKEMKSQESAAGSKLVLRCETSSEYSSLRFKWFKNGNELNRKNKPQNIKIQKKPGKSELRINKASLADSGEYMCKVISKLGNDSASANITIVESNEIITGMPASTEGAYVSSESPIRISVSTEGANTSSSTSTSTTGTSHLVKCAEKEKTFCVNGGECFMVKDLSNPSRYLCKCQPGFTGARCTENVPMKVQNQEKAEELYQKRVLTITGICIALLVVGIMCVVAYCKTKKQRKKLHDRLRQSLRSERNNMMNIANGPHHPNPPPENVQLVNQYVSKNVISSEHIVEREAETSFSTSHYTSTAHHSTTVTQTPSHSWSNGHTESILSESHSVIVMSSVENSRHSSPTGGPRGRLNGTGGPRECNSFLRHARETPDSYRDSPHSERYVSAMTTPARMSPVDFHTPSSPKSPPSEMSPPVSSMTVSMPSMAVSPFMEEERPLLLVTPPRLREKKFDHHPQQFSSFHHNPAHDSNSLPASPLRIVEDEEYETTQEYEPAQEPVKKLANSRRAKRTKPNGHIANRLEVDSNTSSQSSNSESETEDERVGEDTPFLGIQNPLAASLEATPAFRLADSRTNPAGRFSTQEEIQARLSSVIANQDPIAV
Test [7] concerns Neuregulin-1 EGF-like domain. The experiment in a line: binders of neuregulin-1 EGF-like domain, primary screen, biochemical, small-molecule microarray, 635 nm fluorescence (AID 1081).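 Also: binding of the protein to compounds printed on small-molecule microarray slides.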 The note with it: small-molecule microarray binding, higher = more signal.
Test [8] can be described thus: FRG1 promoter luciferase signal modulators, primary screen, FRG1 inhibition for FSHD, cell-based, C2C12 myotubes, firefly/Renilla luciferase, luminescence (AID 1084). The settings on record: higher = more signal, called active from +8 up or from −8 down.
A short description of test [9]: binders of probe aFST on microarray, primary screen, stem cell growth factor project, biochemical, small-molecule microarray, fluorescence 635/667 (AID 1086).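 Also: score merges 667 nm fluorescence with signal-to-noise of each printed compound spot.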 The note with it: higher = more signal.
Test [10] in a line: binders of probe aHhip on microarray, primary screen, stem cell growth factor project, biochemical, small-molecule microarray, fluorescence 635/667 (AID 1087).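 Also: score merges spot fluorescence at 667nm with spot signal to noise ratio.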 The note with it: higher = more signal.

With `CCCCN1CC=CC23O[C@@H]4/C=C\CCCOC(=O)C4[C@H]2C(=O)N(CCCO)[C@@H]3C1=O` (stereo not given in full), the composite z-score in test [1] was 0.228; in test [2] it was -0.7; in test [3] it was -0.036; in test [4], -0.0326; in [5], -0.913; in test [6], 0.817. Moreover, the composite z-score in test [7] is 1.46; in test [9] it was -0.629; in test [10] it was -0.318. For the same compound, in [8], the z-score was 0.829 (inactive).

Regarding `CC(=O)Nc1cc(Br)ccc1C(=O)NCc1ccccc1`, the composite z-score in [1] was -0.16; in test [2] it was -0.0459; in [3] it was 0.0213; in test [4], -0.0284; in [5] it was 0.359; in [6], 0.685. Also, the composite z-score in test [7] is 1.23; in [9], -0.0314; in test [10], -0.226. In test [8], the z-score was 0.0163 (inactive).

As for `C=C(CCCC)/C(=C/C[C@H](OC(C)=O)c1ccccc1OCCO)c1cnc2ccccc2c1`, the composite z-score is -0.279 in test [1]; 0.0976 in test [2]; -0.115 in test [3]; 0.506 in [4]; 0.3 in test [5]; 0.324 in test [6]. Also, the composite z-score in [7] is 1.04; in [9] it was 0.162; in [10] it was 0.0505. The z-score in [8] is -1.48 (inactive).

Consider `COc1ccc(C#Cc2ccc3c(c2)[C@]2(C(=O)N3)[C@H](c3ccc(O)cc3)N3[C@H](c4ccccc4)[C@H](c4ccccc4)OC(=O)[C@H]3[C@@H]2C(=O)N2CCc3cc(OC)c(OC)cc3C2)cc1`, for which the composite z-score in test [1] was -0.284; in [2] it was 0.0877; in test [3], 0.0106; in test [4] it was 0.355; in test [5] it was 0.84; in test [6], 1.32. The figures for the composite z-score in [7], in test [9] and in [10] were 1.26, 0.464 and 0.0505, respectively. In addition, in test [8], the z-score was 1.46 (inactive).

`C=CCC(OC(C)=O)[C@@H]1[C@@H](N(Cc2cc3ccccc3o2)C(=O)Cc2ccc(OC)cc2)c2cc(OCCCO)ccc2N1C(=O)c1ccc2ccccc2c1` (stereo not given in full): the composite z-score in test [1] was 0.0894; in test [2] it was 0.196; in test [3] it was -0.062; in [4], 0.0575; in [5], -0.709; in test [6] it was -0.336. Moreover, the composite z-score was -0.0601 in test [7], -0.005 in [9] and 0.0505 in test [10]. Further, in test [8], the z-score was -0.194 (inactive).

As for `OCCCC1=CC(C2CC2)N(Cc2cccc(OC(F)(F)F)c2)CC1` (stereo not given), the composite z-score in [1] is -0.367; in test [2], 0.406; in test [3] it was -0.208; in [4], -0.771; in test [5] it was -0.464; in test [6], -0.106. Further, the composite z-score in test [7] is 0.677; in [9] it was -0.658; in test [10], -0.0373. In addition, the z-score in test [8] was 0.606 (inactive).

For the compound `O=C1O[C@H](c2ccccc2)[C@H](c2ccccc2)N2[C@H]1[C@@H](C(=O)NC[C@H](O)c1ccccc1)[C@]1(C(=O)Nc3ccc(C#CC4=CCCCC4)cc31)[C@H]2c1ccccc1OCCO`, the composite z-score was 0.185 in test [1]; 0.463 in test [2]; 0.0637 in test [3]; 0.496 in [4]; 0.908 in [5]; 0.298 in test [6]. Further, the composite z-score is 1.07 in test [7], 0.599 in [9] and -0.0645 in test [10]. Also, the z-score in [8] is -0.341 (inactive).

For the compound `COc1ccc(CCNC(=O)[C@@]2(c3ccc([N+](=O)[O-])cc3)CC(=O)N(CC34CC5CC(CC(C5)C3)C4)[C@@H]2c2ccc(CO)cc2I)cc1`, the composite z-score in [1] is -0.235; in test [2], 1; in [3], 0.0569; in test [4] it was 0.377; in [5], 0.6; in test [6] it was 1.09. The values for the composite z-score in test [7], in test [9] and in test [10] were 1.2, -0.0217 and -0.446, respectively. In addition, the z-score in [8] was -1.64 (inactive).

Consider `CN(C)CCCCNC(=O)[C@@H]1C[C@@H]2C(=O)N[C@@H](CCCCN)C(=O)N2[C@@H]1c1ccc(O)cc1`, for which the composite z-score was 0.597 in test [1]; 0.034 in test [2]; -0.145 in test [3]; -0.146 in test [4]; 0.471 in test [5]; 0.707 in test [6]. In addition, the composite z-score came to 1.13 in test [7], 0.214 in test [9] and 0.151 in test [10]. Further, the z-score in test [8] is -0.778 (inactive).

Regarding `OB1C=CCC(CCc2ccccc2)O1` (stereo not given), the composite z-score is 0.0393 in test [1]; -0.334 in [2]; -0.0883 in test [3]; -0.254 in test [4]; -0.809 in test [5]; -0.995 in [6]. The composite z-score is -0.989 in test [7], -0.393 in [9] and -0.132 in [10]. For the same compound, in [8], the z-score was -0.209 (inactive).

For `CCC(CC)C(O)C1C=CC2C(=O)N(c3ccccc3)C(=O)C2N1Nc1ccccc1` (stereo not given), the composite z-score was found to be 0.525 in test [1]; 0.814 in test [2]; 0.21 in test [3]; 0.974 in test [4]; 1.62 in [5]; 1.94 in test [6]. The composite z-score in test [7] was 1.27; in [9] it was 1.42; in test [10], -0.216. Moreover, the z-score in [8] was -1.31 (inactive).

As for `O=C1C2C=CC(C(O)c3cc(C(F)(F)F)cc(C(F)(F)F)c3)N(Nc3ccccc3)C2C(=O)N1c1ccccc1` (stereo not given), the composite z-score in test [1] is 0.281; in test [2], 1.2; in test [3], -0.0064; in test [4], 0.35; in test [5], 0.649; in [6] it was 1.8. The composite z-score in [7] is 1.12; in test [9], 0.664; in test [10], -0.0994. Besides, the z-score in test [8] was 0.995 (inactive).

Turning to `CCN(CC)c1ccc(N2CC=CC34O[C@@H]5/C=C\CCC(C)OC(=O)C5[C@H]3C(=O)N(CCCCCO)[C@@H]4C2=O)cc1` (stereo not given in full), the composite z-score in [1] was -0.129; in test [2] it was -0.474; in test [3] it was -0.103; in test [4], -0.497; in [5] it was -1.45; in test [6], -0.551. The composite z-score in [7] is -0.506; in [9] it was -0.284; in test [10], -0.37. Also, in test [8], the z-score is 0.376 (inactive).
